Experimental data taken from PubChem BioAssay (NCI).
This is part of a sample that, as a whole, favours compounds with a hit. Of some 83,000 tested, about 20% had one in any assay.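 Plates (96-well) were seeded with cells, treated with compound at one concentration, and incubated for 48 hours before percent growth was determined.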 A number with no mark means an inactive call. Active and inactive are the calls of the source. The calls were made as follows: active = growth percent below 10; inactive = the rest.

How the values were obtained:
Test in all cases: NCI-60 one-dose screen, 48 h (100 = growth as untreated, 0 = no growth, -100 = all killed)
SR leukemia = conditions: 10 µM unless noted
OVCAR-8 ovarian = conditions: 10 µM unless noted
OVCAR-5 ovarian = conditions: 10 µM unless noted
OVCAR-4 ovarian = conditions: 10 µM unless noted
IGROV1 ovarian = conditions: 10 µM unless noted
OVCAR-3 ovarian = conditions: 10 µM unless noted
HS 578T breast = conditions: 10 µM unless noted
NCI/ADR-RES ovarian = conditions: 10 µM unless noted
BT-549 breast = conditions: 10 µM unless noted
MDA-MB-435 melanoma = conditions: 10 µM unless noted
SW-620 colon = conditions: 10 µM unless noted
MCF7 breast = conditions: 10 µM unless noted
HCT-116 colon = conditions: 10 µM unless noted
HCC-2998 colon = conditions: 10 µM unless noted
KM12 colon = conditions: 10 µM unless noted
SK-OV-3 ovarian = conditions: 10 µM
T-47D breast = conditions: 10 µM

Compound: Cc1ccccc1-n1nnc(C(=O)Nc2nc(-c3ccccc3)c(-c3ccccc3)s2)c1C
- growth (SR leukemia): 69.5% [50 µM]
- growth (OVCAR-8 ovarian): 67.9% [50 µM]
- growth (OVCAR-5 ovarian): 96.5% [50 µM]
- growth (OVCAR-4 ovarian): 58.1% [50 µM]
- growth (IGROV1 ovarian): 89.9% [50 µM]
- growth (OVCAR-3 ovarian): 79.8% [50 µM]
- growth (HS 578T breast): 46.7% [50 µM]
- growth (NCI/ADR-RES ovarian): 84.3% [50 µM]
- growth (BT-549 breast): 89.7% [50 µM]
- growth (MDA-MB-435 melanoma): 82.7% [50 µM]
- growth (SW-620 colon): 87.3% [50 µM]
- growth (MCF7 breast): 72.2% [50 µM]
- growth (HCT-116 colon): 62.6% [50 µM]
- growth (HCC-2998 colon): 99.1% [50 µM]
- growth (KM12 colon): 81.4% [50 µM]

Compound: c1ccc2cc(Cn3c(-c4ccc5ccccc5c4)[n+](Cc4ccc5ccccc5c4)c4ccccc43)ccc2c1
- growth (SR leukemia): -27.8% (active)
- growth (OVCAR-8 ovarian): -62.9% (active)
- growth (OVCAR-5 ovarian): -12.2% (active)
- growth (OVCAR-4 ovarian): -17.2% (active)
- growth (IGROV1 ovarian): -74% (active)
- growth (OVCAR-3 ovarian): -96% (active)
- growth (HS 578T breast): -58.9% (active)
- growth (NCI/ADR-RES ovarian): 31.2%
- growth (BT-549 breast): -46.5% (active)
- growth (MDA-MB-435 melanoma): -80.4% (active)
- growth (SW-620 colon): -85% (active)
- growth (MCF7 breast): -70.1% (active)
- growth (HCT-116 colon): -61% (active)
- growth (HCC-2998 colon): -88.7% (active)
- growth (KM12 colon): -90.6% (active)

Compound: O=C(O)C[C@H](O)C[C@H](O)/C=C/c1c(C2CC2)nc2ccccc2c1-c1ccc(F)cc1
- growth (SR leukemia): 12.1%
- growth (OVCAR-8 ovarian): 61.5%
- growth (OVCAR-5 ovarian): 79%
- growth (OVCAR-4 ovarian): 111%
- growth (SK-OV-3 ovarian): 93.7%
- growth (IGROV1 ovarian): 53.4%
- growth (OVCAR-3 ovarian): 103%
- growth (HS 578T breast): 70.1%
- growth (NCI/ADR-RES ovarian): 37.2%
- growth (T-47D breast): 95.9%
- growth (BT-549 breast): 75.1%
- growth (MDA-MB-435 melanoma): 93.9%
- growth (SW-620 colon): 83.3%
- growth (MCF7 breast): 96.3%
- growth (HCT-116 colon): 63.3%
- growth (HCC-2998 colon): 99%
- growth (KM12 colon): 102%

Compound: CCCCCCCCCCCCSC1=CC(=O)C=CC1=O
- growth (SR leukemia): 71.5%
- growth (OVCAR-8 ovarian): 35.1%
- growth (OVCAR-5 ovarian): 89.7%
- growth (OVCAR-4 ovarian): 57.1%
- growth (SK-OV-3 ovarian): 82.3%
- growth (IGROV1 ovarian): -26.6% (active)
- growth (OVCAR-3 ovarian): 73.2%
- growth (HS 578T breast): 63.8%
- growth (NCI/ADR-RES ovarian): 59.8%
- growth (T-47D breast): 30.6%
- growth (BT-549 breast): 16.5%
- growth (MDA-MB-435 melanoma): 102%
- growth (SW-620 colon): 109%
- growth (MCF7 breast): 68.9%
- growth (HCT-116 colon): 78.3%
- growth (HCC-2998 colon): 94.3%
- growth (KM12 colon): 48.9%

Compound: Cc1c(C(=O)Nc2nc(-c3ccccc3)cs2)nnn1-c1ccccc1Br
- growth (SR leukemia): 17% [50 µM]
- growth (OVCAR-8 ovarian): 40.1% [50 µM]
- growth (OVCAR-5 ovarian): 77.4% [50 µM]
- growth (OVCAR-4 ovarian): 19.6% [50 µM]
- growth (IGROV1 ovarian): 68.3% [50 µM]
- growth (OVCAR-3 ovarian): 57.3% [50 µM]
- growth (HS 578T breast): 65.3% [50 µM]
- growth (NCI/ADR-RES ovarian): 38.1% [50 µM]
- growth (BT-549 breast): 35.5% [50 µM]
- growth (MDA-MB-435 melanoma): 20.1% [50 µM]
- growth (SW-620 colon): 61% [50 µM]
- growth (MCF7 breast): 19% [50 µM]
- growth (HCT-116 colon): 32.6% [50 µM]
- growth (HCC-2998 colon): 72.7% [50 µM]
- growth (KM12 colon): 36.3% [50 µM]

Compound: COc1cc(C2CC(=O)Nc3c2ccc2ccccc32)cc(Br)c1OC (stereo not drawn)
- growth (SR leukemia): -6.32% (active)
- growth (OVCAR-8 ovarian): 27.7%
- growth (OVCAR-5 ovarian): 45.1%
- growth (OVCAR-4 ovarian): 41%
- growth (SK-OV-3 ovarian): 2.95% (active)
- growth (IGROV1 ovarian): 32.4%
- growth (OVCAR-3 ovarian): -26.3% (active)
- growth (HS 578T breast): 14%
- growth (NCI/ADR-RES ovarian): -10.7% (active)
- growth (T-47D breast): 51.2%
- growth (BT-549 breast): 10.9%
- growth (SW-620 colon): 20%
- growth (MCF7 breast): 9.65% (active)
- growth (HCT-116 colon): 11.2%
- growth (KM12 colon): 16.2%

Compound: CCCOC(=O)c1ccc2c(c1)[N+](=O)C(C(=O)c1ccccc1)=C(C(F)(F)F)[N+]2=O
- growth (SR leukemia): -41.4% (active)
- growth (OVCAR-8 ovarian): -86% (active)
- growth (OVCAR-5 ovarian): -87.7% (active)
- growth (OVCAR-4 ovarian): -73.1% (active)
- growth (SK-OV-3 ovarian): -99.9% (active)
- growth (IGROV1 ovarian): -74.4% (active)
- growth (OVCAR-3 ovarian): -95.3% (active)
- growth (HS 578T breast): -52% (active)
- growth (NCI/ADR-RES ovarian): -43.1% (active)
- growth (T-47D breast): -83.2% (active)
- growth (BT-549 breast): -83.9% (active)
- growth (MDA-MB-435 melanoma): -89.5% (active)
- growth (SW-620 colon): -82.5% (active)
- growth (MCF7 breast): -69.7% (active)
- growth (HCT-116 colon): -73% (active)
- growth (HCC-2998 colon): -87.6% (active)
- growth (KM12 colon): -81.6% (active)

Compound: CCN(CC)c1ccc(/C=C(\C#N)c2cc3ccccc3[nH]2)cc1
- growth (SR leukemia): 24.6%
- growth (OVCAR-8 ovarian): 63.4%
- growth (OVCAR-5 ovarian): 72.4%
- growth (OVCAR-4 ovarian): 68.2%
- growth (IGROV1 ovarian): 65.1%
- growth (OVCAR-3 ovarian): 20.9%
- growth (HS 578T breast): 58.3%
- growth (NCI/ADR-RES ovarian): 35.4%
- growth (BT-549 breast): 69.5%
- growth (MDA-MB-435 melanoma): 1.8% (active)
- growth (SW-620 colon): 23.3%
- growth (MCF7 breast): 23.7%
- growth (HCT-116 colon): 31.5%
- growth (HCC-2998 colon): 77.8%
- growth (KM12 colon): 21.7%

Compound: COc1nc2c(cc1S(=O)(=O)c1ccccc1)CCc1c-2cnn1-c1ccccc1
- growth (SR leukemia): 45.4%
- growth (OVCAR-8 ovarian): 76.4%
- growth (OVCAR-5 ovarian): 81.1%
- growth (OVCAR-4 ovarian): 76.7%
- growth (SK-OV-3 ovarian): 87.2%
- growth (IGROV1 ovarian): 79.6%
- growth (OVCAR-3 ovarian): 88.9%
- growth (HS 578T breast): 85.2%
- growth (NCI/ADR-RES ovarian): 80.8%
- growth (T-47D breast): 40.4%
- growth (BT-549 breast): 78.7%
- growth (MDA-MB-435 melanoma): 69.3%
- growth (SW-620 colon): 89.9%
- growth (MCF7 breast): 75.5%
- growth (HCT-116 colon): 72.4%
- growth (HCC-2998 colon): 98.1%
- growth (KM12 colon): 100%
